# PubChem BioAssay AID1851 (National Center for Advancing Translational Sciences (NCATS), 2009)
# Values joined by “and” are separate entries in the source; they are usually repeats but may differ in a detail not shown here. Equal values may be shown once. About 5,800 (36%) of roughly 16,000 compounds were called active. About 23% were inconclusive and are not listed. Calls follow the shape of the dose curve; as a rule, active = well fitted curve in the direction sought with a large enough effect; inconclusive = small, poorly fitted or top-dose-only effect, or effect the other way; inactive = no such curve, though single readings can be large or run the other way. Some of the results follow. The source holds several records for some structures; these can differ, active in one and inactive in another.
# Target: Cytochrome P450 2C19 (Homo sapiens) (UniProt P33261)
# Assay: Cytochrome panel assay with activity outcomes
# Conditions: recombinant CYP, pro-luciferin dealkylation, luminescence, p450-cyp2c19; series mostly up to 57.1 µM; activity, negative = inhibition: at the top concentration
# % is scaled to controls: 0 for no effect and ±100 for the full control effect.
# Sequence of Cytochrome P450 2C19 (Homo sapiens) (P33261 whole entry, looked up): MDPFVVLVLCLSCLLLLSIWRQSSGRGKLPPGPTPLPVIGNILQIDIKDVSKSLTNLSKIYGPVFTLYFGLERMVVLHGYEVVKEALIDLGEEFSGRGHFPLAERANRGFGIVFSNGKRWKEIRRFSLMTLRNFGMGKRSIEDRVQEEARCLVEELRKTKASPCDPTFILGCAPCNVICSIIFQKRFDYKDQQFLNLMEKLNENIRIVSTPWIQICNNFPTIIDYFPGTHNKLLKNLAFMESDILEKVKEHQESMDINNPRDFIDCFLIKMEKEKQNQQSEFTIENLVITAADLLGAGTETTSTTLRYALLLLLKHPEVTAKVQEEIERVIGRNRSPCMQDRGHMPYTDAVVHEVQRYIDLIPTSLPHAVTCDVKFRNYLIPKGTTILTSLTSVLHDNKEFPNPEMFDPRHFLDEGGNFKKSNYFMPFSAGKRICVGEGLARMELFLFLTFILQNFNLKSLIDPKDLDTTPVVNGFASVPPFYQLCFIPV
Structure (SMILES),"activity, negative = inhibition",AC50
c1ccc(CN2CCC3(CCc4ccccc43)CC2)cc1,–,2.51 µM (active)
CN(C)[C@H]1C(=O)C(C(N)=O)=C(O)[C@]2(O)C(=O)C3=C(O)c4c(O)cccc4[C@@](C)(O)[C@H]3C[C@@H]12,20.2% [at 25.6 µM] (inactive),–
CNCCc1ccc(O)c(O)c1,-24.1% (inactive),–
COC(=O)C(O)(c1c(C)[nH]c2ccccc12)C(F)(F)F (configuration not stated),–,5.01 µM (active)
COc1ccc(C(=O)NC2CC3CCCC(C2)N3CC(C)C)cc1OC (configuration not stated),-7.42% (inactive),–
Oc1ccc2c3c1O[C@@H]1c4[nH]c5c(c4C[C@@]4(O)[C@@H](C2)N(CC2CC2)CC[C@]314)C[C@]1(O)[C@@H]2Cc3ccc(O)c4c3[C@@]1(CCN2CC1CC1)[C@H]5O4,-16.2% (inactive),–
Cc1o[nH]c(=O)c1C[C@H](N)C(=O)O,–,inactive and 2.51 µM (active)
CC(=O)OCC1=C(C(=O)[O-])N2C(=O)[C@@H](NC(=O)CCC[C@@H](N)C(=O)[O-])[C@@H]2SC1.[Zn+2],-15.5% (inactive),–
CC(=O)NBr,-7.32% (inactive),–
Oc1ccc2c3c1O[C@H]1c4[nH]c5ccccc5c4C[C@]4(O)[C@H](C2)N(CC2CC2)CC[C@@]314,–,10 µM (active)
CCc1ccccc1NC(=S)NC1CC2CCC(C1)N2Cc1ccco1 (configuration not stated),-14.7% (inactive),–
Cc1nc(N)sc1CCN,-29.1% (inactive),–
CC(C)(c1ccc(OC[C@@H]2CO2)cc1)c1ccc(OC[C@H]2CO2)cc1,–,inactive
C=CCN1C[C@@H](C)N([C@H](c2ccc(C(=O)N(CC)CC)cc2)c2cccc(OC)c2)C[C@H]1C,-13.5% (inactive),–
CCc1ccc(CCN2CCCCC2)nc1,-27.8% [at 11.4 µM] (inactive),–
CCC[C@@](C)(COC(N)=O)COC(=O)NC(C)C,-25% [at 25.6 µM] (inactive),–
COCCn1c(SCc2nc3sc(C(=O)OC)c(C)c3c(=O)[nH]2)nc2ccccc21,–,0.708 µM (active)
COc1ccc2cc1Oc1ccc(cc1)C[C@H]1c3cc(c(OC)cc3CCN1C)Oc1c(OC)c(OC)cc3c1[C@@H](C2)N(C)CC3,-36.6% [at 11.4 µM] (inactive),–
O=c1cc(-c2ccc(O)cc2)oc2cc(O)cc(O)c12,-28.2% (inactive),–
CN1[C@@H]2CC[C@H]1CC(NC(=O)c1nn(C)c3ccccc13)C2 (some centres not stated),-7.12% (inactive),–
C=C(CC1(C(C)NP(=O)(c2ccccc2)c2ccccc2)CC1)c1ccccc1 (configuration not stated),–,10 µM (active)
CN(C)C=C1C(=O)N(C2CCCCC2)C(=O)N(C2CCCCC2)C1=O,–,20 µM (active)
O=C(C[C@H](c1ccccc1)c1c(O)c2ccccc2oc1=O)c1ccccc1,-17.3% [at 11.4 µM] (inactive),–
CC[C@@H](CO)NC(=O)[C@H]1C=C2c3cccc4c3c(cn4C)C[C@H]2N(C)C1,–,0.126 µM (active)
CCOC(=O)c1[nH]c(C)c(C(=O)N2CCC3(CC2)OCCO3)c1C,–,5.01 µM (active)

Structure (SMILES),"activity, negative = inhibition",AC50
CN(C)CCOC(=O)COc1ccc(Cl)cc1,30.2% (inactive),–
COc1cc(CCN)ccc1O,42.9% (inactive),–
Cc1ccc(S(=O)(=O)NCC2CCC(C(=O)N3CCC4(CC3)OCCO4)CC2)cc1 (configuration not stated),–,14.1 µM (active)
N[C@@H](Cc1cc(Br)c(O)c(Br)c1)C(=O)O,11.6% [at 11.4 µM] (inactive),–
CCOP(=O)(OCC)C(NC(=O)C(Cl)Cl)C(Cl)(Cl)Cl (configuration not stated),–,10 µM (active)
O=C(Oc1ccc(S(=O)(=O)F)cc1F)c1ccccc1Cl,11.2% [at 11.4 µM] (inactive),–
O=C(NCP(=O)(O)O)c1cccnc1,26.5% [at 11.4 µM] (inactive),–
C[C@@H]1O[C@@H](O[C@H]2C[C@@H](O)[C@@]3(CO)[C@H]4[C@H](O)C[C@]5(C)[C@@H](C6=CC(=O)OC6)CC[C@]5(O)[C@H]4CC[C@@]3(O)C2)[C@@H](O)[C@H](O)[C@H]1O,30.3% [at 11.4 µM] (inactive),–
COc1ccc2[nH]cc(C3=CCNCC3)c2c1,-31.5% (inactive),–
C/C(=N\OC(=O)NC(C)C)c1sc(-c2ccccc2)nc1C,–,10 µM (active)
Cc1ccc(CCN2CC(C(=O)N3CCC4(CC3)OCCO4)CC2=O)cc1 (configuration not stated),-13.7% (inactive),–
COc1ccccc1CN1CCCC2(CCN(C(=O)Oc3ccccc3)CC2)C1,-8.9% (inactive),–
C[C@@]12C=CC(=O)C=C1CC[C@@H]1C2=CC[C@]2(C)[C@@H]1CC[C@H]2C(=O)CN1CCN(c2cc(N3CCCC3)nc(N3CCCC3)n2)CC1,-31% (inactive),–
c1ccc([C@H]2CNCc3ccccc32)cc1,-8.22% (inactive),–
CC(C)CN1CCCC2(CCN(C(=O)c3ccncc3)CC2)C1,-18.7% (inactive),–
c1cc(CN2CCC3(CCNCC3)CC2)ccn1,-9.72% (inactive),–
CCC1(CCSC(=N)N)C(=O)NC(=O)NC1=O,20.6% [at 11.4 µM] (inactive),–
CN1CCN(c2ccc([N+](=O)[O-])c3[nH]o[n+](=O)c23)CC1,-37.2% [at 11.4 µM] (inactive),–
CO[C@H]1C=C2CCN(C)[C@@H]2[C@@H]2c3cc4c(cc3C(=O)O[C@H]21)OCO4,-44.6% [at 25.6 µM] (inactive),–
CCN(CC)C(=O)N[C@H]1C[C@H]2c3cccc4[nH]cc(c34)C[C@@H]2N(C)C1,-1.43% (inactive),–
CC(=O)[C@@H]1CC[C@@H]2[C@@H]3CCC4=CC(=O)CC[C@@]4(C)[C@H]3CC[C@]21C,-32.5% [at 25.6 µM] (inactive),–
COC(=O)[C@H]1[C@H](c2ccccc2)C(=O)[C@@]2(O)c3ccccc3O[C@@]12c1ccccc1,-15.7% [at 11.4 µM] (inactive),–
Cc1ccccc1-c1cncnc1NCCc1cnc[nH]1,–,0.0501 µM (active)
c1ccc(CCN2CCOCC2)nc1,1.5% [at 11.4 µM] (inactive),–
C[C@@H]1O[C@H]1P(=O)(O)O,–,inactive

Structure (SMILES),"activity, negative = inhibition",AC50
N[C@@H](Cn1oc(=O)[nH]c1=O)C(=O)O,-33.9% (inactive),–
CC[N+](CC)(CCCNC1=CC(=O)C(NCCC[N+](CC)(CC)Cc2ccccc2)=CC1=O)Cc1ccccc1,-21.1% (inactive),–
C[N+](C)(C)[C@H](Cc1c[nH]c(=S)[nH]1)C(=O)O,-22.8% [at 11.4 µM] (inactive),–
CCN=C=NCCCN(C)C,27.1% [at 11.4 µM] (inactive),–
O=c1cc(-c2ccc(O)c(O)c2)oc2cc(O)cc(O)c12,-40.2% [at 25.6 µM] (inactive),–
CCCCN(CCCC)CCC(O)c1cc2c(Cl)cc(Cl)cc2c2cc(C(F)(F)F)ccc12 (configuration not stated),9.25% [at 25.6 µM] (inactive),–
O=C(COc1ccc2ccccc2c1)N1CCN(CC2CC3C=CC2C3)CC1 (configuration not stated),–,10 µM (active)
O=S1(=O)N(CCN2CC=C(c3c[nH]c4cc(F)ccc34)CC2)c2cccc3c2N1CCC3,–,6.31 µM (active)
O=C(Oc1ccccc1)N1CCC2(CCN(Cc3ccncc3)CC2)CC1,-28.1% (inactive),–
CCCCc1nc2ccccc2c(=O)n1-c1ccc(Cl)cc1[N+](=O)[O-],18.7% (inactive),–
CC(=NCCN1CCOCC1)c1c(O)n(Cc2ccccc2)c(=O)[nH]c1=O,8.57% (inactive),–
NCCCN1CCN(c2ccccc2)CC1,2.32% [at 11.4 µM] (inactive),–
CO[C@@H]1CC=C2CCN3CCC4=C(CC(=O)OC4)[C@]23C1,-6.6% (inactive),–
CCN1CCN(S(=O)(=O)c2ccc(Cl)nc2)CC1,-21.4% (inactive),–
CCCCCCCCCOc1ccc2[nH]cc(CCN)c2c1,–,10 µM (active)
c1ccc2c(c1)Sc1ccccc1N2C[C@H]1CN2CCC1CC2,38.1% [at 11.4 µM] (inactive),–
COc1ccc(-n2nc(C(F)(F)F)cc2-c2ccc(Cl)cc2)cc1,–,7.94 µM (active)
Fc1ccccc1CCNCc1cccc(Cl)c1Cl,–,0.631 µM (active)
CCC(COC(=O)NC)NC(=O)Oc1ccccc1 (configuration not stated),-27.3% (inactive),–
COc1ccc(C[C@H]2c3cc(OC)c(OC)cc3CCN2C)cc1OC,-22.8% [at 25.6 µM] (inactive),–
COc1ccc2[nH]c3c(c2c1)CCNC3,0.139% (inactive),–
O=C(Nc1cccc(F)c1)N1CC2(CCN(C(=O)Oc3ccccc3)CC2)C1,-16.3% (inactive),–
C(=C/c1ccccc1)/CN1CCN(CCOC(c2ccccc2)c2ccccc2)CC1,–,10 µM (active)
Oc1ccc2c3c1O[C@H]1c4[nH]c5c(c4C[C@@]4(O)[C@@H](C2)N(CC2CC2)CC[C@]314)C[C@]1(O)[C@H]2Cc3ccc(O)c4c3[C@@]1(CCN2CC1CC1)[C@@H]5O4,-41.7% (inactive),–
CCN1C[C@@]2(COC)CC[C@H](OC)[C@]34[C@@H]1[C@]1(OCO[C@@]15C[C@@H](OC)C1C[C@H]3[C@H]5[C@@H]1OC)[C@H](O)[C@@H]24,8.77% [at 25.6 µM] (inactive),–

Structure (SMILES),"activity, negative = inhibition",AC50
O=C(Nc1ccc(Cl)cc1C(=O)c1ccccc1)c1ccco1,–,4.47 µM (active)
CN1CC[C@@]2(CCCN(C(=O)Oc3ccccc3)C2)C1,-1.21% (inactive),–
CC(C)=C[C@H]1[C@@H](C(=O)OCc2cc3c(cc2Cl)OCO3)C1(C)C,–,1.58 µM (active)
COc1ccc(C(=O)OC2C[C@H]3CC[C@@H](C2)N3C)cc1OC (some centres not stated),-8.31% [at 25.6 µM] (inactive),–
C/C=C1\C[N@@+]2(C)CC[C@@]34C(=C(C=O)[C@H]1C[C@H]32)Nc1ccccc14,4.17% [at 25.6 µM] (inactive),–
Cn1cc(C(=O)C(=O)N[C@H]2CN3CCC2CC3)c2ccccc21,-31.1% (inactive),–
CC(=Nc1c(C)n(C)n(-c2ccccc2)c1=O)c1c(O)n(Cc2ccccc2)c(=O)[nH]c1=O,-15.7% (inactive),–
S=C=Nc1cccc(C2(N3CCCCC3)CCCCC2)c1,-29.9% (inactive),–
C[C@@]12CC(=O)[C@H]3[C@@H](CCC4=CC(=O)CC[C@]43C)[C@H]1CCC2=O,-3.49% [at 25.6 µM] (inactive),–
Cc1ccc(C2CC(=O)C(C=NCCN3CCN(C(=O)Cc4ccccc4)CC3)=C(O)C2)cc1 (configuration not stated),–,3.16 µM (active)
O=C(CCN1CC2CCC(CC2)C1)c1cccs1,-19% [at 11.4 µM] (inactive),–
N#CCCCC[N+]12CN3CN(CN(C3)C1)C2,19.8% [at 11.4 µM] (inactive),–
COc1ccc(C2SCC(=O)Nc3c2c(C)nn3-c2ccccc2)cc1OC (configuration not stated),–,10 µM (active)
N[C@H](CCl)C(=O)O,-7.13% (inactive),–
CN(CCC(=O)O)C1=Nc2ccc(Cl)cc2C(c2ccccc2)=[N+]([O-])C1,-1.35% [at 11.4 µM] (inactive),–
CN1CCc2cc(O)cc3c2[C@H]1Cc1ccc(O)c(O)c1-3,-16.9% (inactive),–
CN1[C@@H]2CC[C@H]1CC(O[C@@H](c1ccccc1)c1ccc(Cl)cc1)C2 (some centres not stated),–,inactive
c1ccc(CN2CCN(Cc3ccc4c(c3)OCCO4)CC2)cc1,-23.7% (inactive),–
C[N+]1(C)CCc2cc3c(cc2[C@@H]1[C@@H]1OC(=O)c2c1ccc1c2OCO1)OCO3,18.5% (inactive),–
CC(=O)N1CC[N+](C)(C)CC1,-17.8% (inactive),–
O=C(O)CN1C(=O)CN=C(c2ccccn2)c2cc(Cl)ccc21,33.4% [at 11.4 µM] (inactive),–
C[C@@H]1O[C@H](C[N+](C)(C)C)CS1,-5.89% (inactive),–
